Compound activity as filed in PubChem.
Nrf2 inh: blocks Nrf2 signaling | A549 ARE-Fluc reporter, luciferase luminescence, 18-24 h | Potency, µM (top dose mostly 46 µM), inactives show at the top dose activity change, negative = inhibition, hits mostly inhibitors | 360,000 compounds, 2.1% hits; also: potency is read from the fitted curve at half-maximal effect; nearly all actives have a fitted effect of over 60% in size
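A549 ARE_Fluc cells (5000/well, 5% FBS OPTI-MEM) pre-incubated 2 h, then treated with compounds 18-24 h at 37C/5% CO2 in concentration-response. CellTiter-Fluor viability read first; BugLite luciferase luminescence after 15 min at room temperature gives Nrf2 activity.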
A549 viability: counter-screen for Nrf2 inhibitors: cytotoxicity in A549 cells | A549 ARE-Fluc cells, CellTiter-Fluor viability, 18-24 h | Potency, µM (highest dose often 46 µM), inactives show at the top dose activity change, negative = cytotoxicity, hits mostly inhibitors | 390,000 compounds, 0.16% hits; also: potency is read from the fitted curve at half-maximal effect
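Cytotoxicity counterscreen: CellTiter-Fluor fluorescence was measured in A549 ARE_Fluc cells after 18-24 h of compound exposure in a concentration series. The subsequent BugLite luminescent read reports ARE-luciferase activity.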
KB-V1 MDR tox: KB-V1 MDR subline cytotoxicity; KB-V1 MDR cells viability, CellTiter-Glo, 72 h; Potency, µM (series often up to 46.1 µM), hits mostly cytotoxic; 400,000 compounds, 3.4% hits; AID 1347076; also: potency is read from the fitted curve at half-maximal effect; nearly all actives have a fitted effect of over 60% in size
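Compound-treated KB-V1 multidrug-resistant cells, 72 h, 37 degrees C; viability by CellTiter-Glo. Fitted qHTS curves give the values.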
Giardia killer: kills Giardia lamblia. Giardia lamblia trophozoite viability. activity change, % at 7.66 µM, hits read low. 340,000 compounds, 0.15% hits. AID 540267; in the data active = activity change below about -80%; inconclusive = between about -30% and that limit;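 also: parasites exposed to compound for two days anaerobically before the ATP read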
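Luminescent ATP signal served as the viability read-out, measured 15-30 min after adding ATP detection reagent to trophozoites that had been incubated with compounds for 48 hrs at 37 deg C anaerobically at 100 cells/well.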
KB-3-1 tox: KB-3-1 parental cell cytotoxicity. KB-3-1 viability, CellTiter-Glo ATP luminescence, 72 h. Potency, µM (titrated, usually from 46.1 µM), hits mostly cytotoxic. 400,000 compounds, 1.4% hits; also: potency is read from the fitted curve at half-maximal effect; nearly all actives have a fitted effect of over 60% in size
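72 h, 37 °C compound treatment of KB-3-1 parental cells; CellTiter-Glo added, 10 min, luminescence read. Data corrected against DMSO-only plates and normalized before curve fitting.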
PI4K2A block: inhibitors of human PI4K2A | Q9BTU6 | purified PI4K2A, ADP-Glo luminescence, 1 h; active compounds read low | activity change, negative = inhibition, % at 76.9 µM | 420,000 compounds, 0.13% hits; in the data active = activity change below about -50%; inconclusive = mostly about -30% to -49%;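 also: -100% = wells without enzyme as full effect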
Target sequence (Q9BTU6 whole entry, looked up): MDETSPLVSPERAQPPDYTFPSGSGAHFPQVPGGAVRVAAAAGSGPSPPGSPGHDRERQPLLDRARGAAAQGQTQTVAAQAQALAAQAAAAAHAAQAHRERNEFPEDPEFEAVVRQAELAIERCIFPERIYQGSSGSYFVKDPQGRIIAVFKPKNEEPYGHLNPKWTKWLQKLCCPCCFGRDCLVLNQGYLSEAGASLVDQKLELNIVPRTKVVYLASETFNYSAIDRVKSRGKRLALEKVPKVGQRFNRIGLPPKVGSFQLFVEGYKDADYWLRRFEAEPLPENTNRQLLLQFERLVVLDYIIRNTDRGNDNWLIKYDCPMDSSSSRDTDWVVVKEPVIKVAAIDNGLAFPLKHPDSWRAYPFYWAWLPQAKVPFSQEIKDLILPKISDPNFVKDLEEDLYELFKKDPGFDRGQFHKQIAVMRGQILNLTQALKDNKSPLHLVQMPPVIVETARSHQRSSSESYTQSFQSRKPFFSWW
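In this quantitative HTS, ADP production by PI4K2A was quantified luminescently after 1 h at ambient temperature; 100 microM adenosine served as plate-quality control.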
* hit, by the source's call; i = inactive; ? = inconclusive; . = not tested or not shown; [ ] = another dose, or the depositor's remark. A selection: hits, their analogues and other compounds. The true share with any hit is near 5.7%. Unless noted, calls follow the shape of the dose curve; as a rule, active = well fitted curve in the direction sought with a large enough effect; inconclusive = small, poorly fitted or top-dose-only effect, or another doubt; inactive = no such curve, though single readings can be large; an effect the other way counts as inactive or inconclusive. Unless noted, % is scaled to controls: 0 for no effect and ±100 for the full control effect.

SMILES	Nrf2 inh	A549 viability	KB-V1 MDR tox	Giardia killer	KB-3-1 tox	PI4K2A block
O=C(COCc1ccncc1)N1CCN(c2ccc(F)cc2Cl)CC1	.	.	.	.	.	-1.7
COc1ccc(CCCNC(=O)C2Cc3c(-c4ccc(NC(C)=O)cc4)ccnc3O2)cc1 (centres undefined)	.	.	i	.	?	2.4
Cc1ccsc1CCN1C(=O)N(c2ccccc2)C(=O)C1CC(=O)Nc1ccc(F)cc1 (centres undefined)	-7.2%	-19.7%	?	.	23.1µM*	-3.3
Cc1ccc2c(c1)cc(CN(Cc1cccnc1)C(=O)NCc1ccccc1)c1nnnn12	-29.0%	-3.8%	2.59µM*	4.9	?	-1.7
C=C1C(=O)O[C@@H]2[C@H]1[C@@H](OC(=O)/C(C)=C/C)C/C(C)=C\C(=O)/C=C(\C)[C@@H]2O	20.6µM*	?	?	-27.6	2.91µM*	-2.7
CCSc1nc(N)c(C#N)c(-c2ccccc2Cl)c1C#N	-9.7%	-12.6%	20.6µM*	-19.3	i	0.5
O=C(NCC(c1cccnc1)N1CCOCC1)C(=O)Nc1ccc(F)cc1 (centres undefined)	23.1µM*	-6.1%	i	.	i	-8.6
COc1ccccc1OCCSc1nc(N)cc(N)n1	20.9%	0.9%	i	0.5	i	21.4
CCOc1ccccc1C(=O)Nc1ccccc1-c1ccccc1	-12.3%	0.8%	14.6µM*	-22.6	?	-2.6
O=C(COc1ccccc1[N+](=O)[O-])N/N=C/C=C/c1ccco1	-5.5%	-2.7%	i	-0.3	i	?
CN(Cc1ccccc1)c1ccc(/C=C/c2sc3ccccc3[n+]2C)cc1	.	.	i	.	?	.
Cc1cccc(NC(=S)NNC(=O)c2csc(C(C)C)c2)c1	?	-6.1%	20.6µM*	0.0	i	1.9
O=C(CN1CCN(C(=O)CNC(=O)c2ccc(-c3ccccc3)cc2)CC1)Nc1ccccc1Cl	.	.	8.2µM*	.	?	-2.5
C(=C\c1ccco1)/c1nc2ccccc2[nH]1	19.0%	-5.2%	?	9.3	?	-23.1
O=C(COC(=O)C12CC3CC(CC(Br)(C3)C1)C2)NCc1ccco1	15.4%	-0.5%	i	5.7	?	.
COc1cc(OC)cc(C(=O)Nc2ccc(N3CCN(C(=O)c4cccs4)CC3)cc2)c1	?	?	8.2µM*	18.2	7.31µM*	0.1
Cc1cccnc1Nc1nc(-c2ccccn2)cs1	?	?	4.11µM*	-18.7	1.46µM*	-12.1
CC1(C)Cc2c(C#N)c(N3CCN(C(=O)c4ccco4)CC3)nc(-c3ccco3)c2CS1	?	-5.1%	5.8µM*	-7.0	i	?
COc1ccc2[nH]c3c(c2c1)CCN[C@]31C(=O)N(Cc2cn(Cc3ccccc3)nn2)c2ccc(F)cc21	.	.	.	.	.	-20.6
Cn1c(SCc2ccc(C(C)(C)C)cc2)nnc1-c1ccco1	.	.	.	.	.	2.1
O=C(Nc1ccc(O)c2ncccc12)c1ccccc1F	?	2.1%	.	.	.	.
Cc1ccc(Cn2ncc3c(NCCCN4CCOCC4)ncnc32)cc1	-21.1%	-4.1%	i	11.0	i	2.0
O=C(CN1CCc2ccccc2C1)Nc1cc(S(=O)(=O)N2CCOCC2)ccc1N1CCCC1	-1.2%	-0.1%	4.11µM*	-14.1	i	3.8
O=c1cc(-c2ccncc2)oc2c1ccc1ccccc12	18.4µM*	-14.3%	?	-7.5	i	6.1
CCOC(=O)c1sc2ccccc2c1S(=O)(=O)Nc1c(C)cccc1C	?	14.4%	i	.	i	1.9
SMILES	Nrf2 inh	A549 viability	KB-V1 MDR tox	Giardia killer	KB-3-1 tox	PI4K2A block
COc1ccc(CCN2C(=O)c3[nH]nc(-c4ccccc4O)c3C2c2cccc(Cl)c2)cc1 (centres undefined)	?	-21.9%	?	24.3	18.4µM*	-2.3
CCC(C)(C)c1ccc(Oc2ccc(N)cc2)cc1	5.8µM*	-19.6%	i	13.4	i	-2.2
CC(C)c1ccc(/C=C/c2ccc(=O)n(C)n2)cc1	?	-7.1%	?	-15.3	i	-1.8
Cc1cc(NC(=O)c2ccc(Cl)c(S(=O)(=O)N3CCCCC3)c2)no1	23.1µM*	-16.4%	?	17.9	?	-3.2
Cc1ccc2c(c1)C1CS(=O)(=O)N(C3CCCC3)C(=O)N1C2 (centres undefined)	.	.	.	.	.	1.9
CCN(CC)CCCNC(=O)CSc1nc(-c2ccc(OC)cc2)cc(C(F)(F)F)n1	.	-0.5%	i	.	i	1.0
NCCCN(Cc1ccccc1)c1ccc(Br)cn1	?	9.6%	.	-28.7	.	.
Clc1ccc(-c2nnc3n2N=C(c2ccc(-c4ccccc4)cc2)CS3)c(Cl)c1	.	.	.	.	.	5.4
O=[N+]([O-])c1ccc(N2CCCC2)cc1NC1CC1	-0.4%	-10.2%	20.6µM*	-9.1	i	-2.9
O=C1N2Cc3ccccc3C2CS(=O)(=O)N1Cc1ccccc1 (centres undefined)	.	.	.	.	.	-1.6
COc1ccc(-c2cn(-c3ccc(C)cc3)c(S(=O)(=O)CC(=O)Nc3ccccc3)n2)cc1	-61.5%[9.27 µM]	?	i	.	i	4.6
Cc1nc(C)c(-c2csc(Nc3ccc(N)cc3)n2)s1	20.6µM*	-20.3%	i	-28.7	i	-0.2
COc1ccccc1OCC(=O)NNC(=O)Nc1ccc(Cl)cc1	17.2%	-4.2%	10.3µM*	-9.7	18.4µM*	-4.4
O=C1CCc2cc(S(=O)(=O)Nc3cccc(C(F)(F)F)c3)ccc2N1	?	-2.6%	.	.	.	.
